Reference: PubChem BioAssay (NCI)
Compounds without any hit were thinned out: in the full panel of roughly 83,000, 20% have a hit.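 Each cell line was grown in a 96-well plate and treated with one concentration of compound for 48 hours. Values below 10 were considered active.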 Active and inactive are the calls of the source.

System: NCI-H23 lung
Assay: NCI-60 one-dose screen, 48 h (100 = growth as untreated, 0 = no growth, -100 = all killed)
Details: 10 µM unless noted

Row | SMILES | growth
1 | Cc1ccc(C2CC(c3nc(-c4ccc(Cl)cc4)oc3C)=NN2C(=O)c2ccncc2)cc1 (stereo not given) | 85.8% (inactive)
2 | CSc1nc(C)c([N+](=O)[O-])c(N)n1 | 101% (inactive)
3 | [2H]C([2H])([2H])Oc1ccc(F)cc1/C=C/C(=O)/C=C(O)/C=C/c1cc(F)ccc1OC([2H])([2H])[2H] | 88.9% (inactive)
4 | COc1ccc(-c2nc3c(N)c(CO)cnc3s2)cc1 | 86.7% (inactive)
5 | O=S(=O)(NCCNc1nccc(-c2c(-c3ccc(F)c(O)c3)nc3sccn23)n1)c1ccc(F)cc1 | 36.6% (inactive)
6 | CCOC(=O)c1cnc2c(N=Nc3ccc(OC)cc3)c(N)nn2c1N | 98.8% (inactive)
7 | COc1ccc(-c2nn(-c3ccccc3)cc2/C=C/C(=O)NNC(=O)Nc2ccc(C)cc2)cc1 | 102% (inactive)
8 | Oc1ccc(/C=C/c2ccc(O)cc2)cc1 | 62.2% (inactive)
9 | O=[N+]([O-])c1ccc(-c2cn3nc(-c4c[nH]c5ccccc45)sc3n2)cc1 | 88.1% (inactive)
10 | Oc1c(CN2CCOCC2)cc(COCc2ccccc2)c2cccnc12 | 39.1% (inactive)
11 | CCOC(=O)CC1CSC(Nc2ccccc2)=N1 (stereo not given) | 98% (inactive)
12 | CCc1n(Cc2ccc3ccccc3n2)cc[n+]1Cc1ccc2ccccc2n1 | 16% (inactive)
13 | O=P(O)(O)OCC1OC(n2cnc3c(NCc4ccco4)ncnc32)C(O)C1O (stereo not given) | 18% (inactive)
14 | COc1ccc(C2=CC(c3cc(OC)c(OC)c(OC)c3)n3ncnc3N2)cc1 (stereo not given) | 29.1% (inactive)
15 | C/C=C(\C)C(=O)N[C@H]1C(O)C[C@]2(C)C3CC[C@@]4(C)C(CC[C@@H]4C(C)N(C)C)C3CCC2C1O (stereo not given in full) | 68.7% (inactive)
16 | COc1cc(-c2nc3sccn3c2-c2ccnc(NCCNS(=O)(=O)c3ccc(Cl)cc3)n2)ccc1F | 18.7% (inactive)
17 | CCCn1cnc2c(c1=N)C(c1ccc(F)cc1)c1sc3c(F)cccc3c1O2 (stereo not given) | 70.1% (inactive)
18 | C#CCNC(=O)[C@]1(C)CCC[C@@]2(C)[C@H]1CC=C1C=C(C(C)C)CC[C@@H]12 | 100% (inactive)
19 | N[C@H]1CCC[C@@H]1NCCCCN1C(=O)c2cccc3cc([N+](=O)[O-])cc(c23)C1=O | 47.7% (inactive)
20 | CC1C=CC(OC(=O)C(C)(O)CCC(O)(C(=O)OC2CC(O)C(C(C)C)CC2(C)O)C(C)C)(C(C)C)CC1 (stereo not given) | -70.5% [4.63 µM] (active)

Row | SMILES | growth
21 | C=CC(=O)Nc1ccc(Nc2nccc(-c3ccc(N4CCCC4)c(C#N)c3)n2)cc1 | 62.1% (inactive)
22 | CC(=O)OC(c1ccccc1)C1CCOC1=O (stereo not given) | 93.8% (inactive)
23 | COC(=O)CCC/C=C\C[C@H]1C=CC(=O)/C1=C/C[C@@H](O)C/C=C\CC(F)(F)F | -15.2% (active)
24 | N#CC1=C(N)Oc2ccc3ccccc3c2C1c1ccc([N+](=O)[O-])cc1 (stereo not given) | 78.2% (inactive)
25 | COc1cc(-c2nc3c(ncc4ccc(=O)n(-c5ccccc5)c43)s2)cc(OC)c1OC | 80.5% (inactive)
26 | Cc1ccc(-c2csc(N(C(=O)N3CCN(c4cc5c(cc4F)c(=O)c(C(=O)O)cn5C4CC4)CC3)c3ccccc3)n2)cc1 | -0.349% (active)
27 | O=c1cc(-c2ccccc2)[nH]c2ncc(-c3ccc(F)cc3)n12 | 72.2% (inactive)
28 | COc1cc(-c2nc3cc(Cl)c(Cl)cc3[nH]2)ccc1OCC(=O)N=Nc1c(O)[nH]c2ccc(Cl)cc12 | -3.62% (active)
29 | NC(=O)c1c(NC(=O)c2cccs2)sc2c1CCC(=O)C2 | 20.4% (inactive)
30 | O=C(Oc1ccc(CCl)cc1)c1ccccc1 | -72.6% (active)
31 | O=C(Cc1ccc(/C=C/C(=O)c2ncc[nH]2)cc1)Nc1cc(C(F)(F)F)cc(C(F)(F)F)c1 | 93.9% (inactive)
32 | Nc1ncnc2c1N=C(c1ccc3c(c1)OCO3)CC(c1cccc(Nc3ccnc4cc(C(F)(F)F)ccc34)c1)N2 (stereo not given) | 84.2% (inactive)
33 | COc1cccc(/C=N/NC(=O)c2ccccc2N2CCCC2)c1O | 53.3% (inactive)
34 | CCNc1ccc(-c2nc3ccccc3n3cccc23)cc1 | 79.6% (inactive)
35 | CN(C)CCCNC(=O)c1cncnc1Nc1ccc(OCc2cccc(F)c2)c(Cl)c1 | 61.5% (inactive)
36 | O=C(NC1CC(F)C1)c1cc2cccnc2n1-c1ccc(Cl)c(Cl)c1 (stereo not given) | 100% (inactive)
37 | CN1CCN(c2ccc3nc4c(nc3c2C(F)(F)F)C(=O)c2ncccc2C4=O)CC1 | -39.7% (active)
38 | Cc1ccc(N2C(=O)CCC2=O)cc1 | 101% (inactive)
39 | CCN1C(=O)N(CC)C2C1NN=c1s/c(=C3\C(=O)N(CCC(C)C)c4ccccc43)c(=O)n12 (stereo not given) | 30.8% (inactive)
40 | CN(Cc1cnc2nc(N)nc(N)c2n1)c1ccc(C(=O)NC(CCC(=O)O)C(=O)O)cc1Br (stereo not given) | 31.3% (inactive)
